Source: the supplement of paper PMC6555819

Experiments:
Assay in all cases: PBM binding z-score (relative to random genomic background probes); higher = stronger binding; sequences stand for … in GC…GCGATTGACAGCGTAGAATGAAGG
[1] = tested on: RARb homodimer (NR concentration 270 nM)
Summary of the method: (§1)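 Custom Agilent 4×180K protein-binding microarrays carried double-stranded probes. Their 34-nt variable regions held direct-repeat seeds, single-nucleotide variants, half-site ablations and random human genomic background sequences. Arrays were incubated 1 h with ligand-free nuclear receptor dimers in PBS pH 7.4, 2% milk, 0.02% Triton X-100, 1 mM DTT, 0.2 mg/mL BSA and 0.4 mg/ml salmon testes DNA. Antibodies against each partner (one per run) detected binding, and scanned fluorescence was regression-normalized. Binding z-scores use random background probes as reference.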

[2] = tested on: RARg:RXRa (NR concentration 270 nM, RXRa partner concentration 90 nM)
Summary of the method: as §1

[3] = tested on: RARg homodimer (NR concentration 270 nM)
Summary of the method: as §1

[4] = tested on: RXRa DBDmut IVT, anti-RXR (DBD mutation: RXRa K156A/R161A, NR concentration 90 nM)
Summary of the method: as §1

[5] = tested on: RXRa homodimer (NR concentration 180 nM)
Summary of the method: as §1

[6] = tested on: THRa:RXRa (NR concentration 90 nM, RXRa partner concentration 90 nM)
Summary of the method: as §1

[7] = tested on: THRa homodimer (NR concentration 90 nM)
Summary of the method: as §1

[8] = tested on: VDR homodimer (NR concentration 270 nM)
Summary of the method: as §1

Row | Sequence | PBM binding z-score [1] | PBM binding z-score [2] | PBM binding z-score [3] | PBM binding z-score [4] | PBM binding z-score [5] | PBM binding z-score [6] | PBM binding z-score [7] | PBM binding z-score [8]
1 | CGTCCAAGGTCAATGCTAGGTCAGTGCAAGCATT | 5.12 | 7.51 | 6.92 | 3.53 | 5.11 | 4.39 | 3.05 | 3.46
2 | CCTAGTTGGTCAGGAGGTCACAGACCGGATATGA | 4.29 | 5.27 | 4.13 | 0.184 | 5.2 | 3.57 | 2.15 | 2.05
3 | CCGACTGGGGCAAGGTTACCAAAACGCACAGCCA | 1.38 | 1.04 | 1.18 | -0.429 | 1.23 | 1.29 | 0.178 | -0.217
4 | CCGACTGAGGCATAAGGTTACCATAAGCCAGCCC | 1.13 | 0.506 | 0.395 | 0.281 | 0.885 | 2.07 | 1.53 | 0.195
5 | ATATGTAGGTTATCGGCTCATTCAGTTTGCGCAT | 0.158 | 0.446 | 0.752 | 0.79 | 0.927 | 0.266 | 0.293 | 0.816
6 | ATCTCTAGGTAACAAATTCAGTGAAAGAGAGGAC | 0.688 | 0.707 | 0.762 | -0.0663 | 0.508 | 1.02 | 0.762 | 0.435
7 | TCTAGTTGATCAAAGGTCACACACTCGAAATGCG | 4.89 | 6.54 | 5.95 | 2.21 | 7.03 | 4.22 | 2.08 | 2.79
8 | CCAGACAGGTCAAAGGTAACTCAGTCTGGTACGC | 3.43 | 5.62 | 4.75 | 2.47 | 6.86 | 3.06 | 0.0861 | 0.986
9 | ATATGTAGGTTAAGGGACATTCAGGTTGGTTCGC | 1.6 | 1.28 | 1.27 | 0.615 | 1.25 | 1.14 | 0.815 | 1.69
10 | TCCGCTAGGTCAGTTGGTCAGCTAACGAGCTGCC | 2.85 | 2.77 | 3.75 | 0.733 | 1.01 | 1.27 | 0.178 | -0.514
11 | CCTAGTTGGTTAAGGTCACACACGCTATAGGTAC | 4.5 | 4.48 | 4.33 | 2.36 | 4.63 | 4.64 | 6.15 | 4.12
12 | TCATATAGGTAATACATGTGAAAGTCGGCATCTA | -0.0768 | 0.625 | 0.544 | 1.57 | 1.14 | 0.246 | -0.0874 | 0.128
13 | ACCGAAAGGTCGTGAGGTGAGTATACAGAAAGGC | 2.84 | 4.64 | 4.01 | 1.74 | 5.25 | 3.48 | 1.28 | 0.625
14 | TCTGGTAGGTCAGTTGGTCAGCTAACGAGCTGCC | 2.92 | 3.09 | 3.99 | 0.902 | 1.37 | 0.644 | 0.0551 | 0.292
15 | CCTTACGGGTCAATGTTATAGCACGGGTGGTACG | 2.54 | 4.03 | 3.85 | 0.842 | 4.04 | 1.85 | -0.227 | 0.834
16 | TCATATAGGTAAACAGGTGAAAGTCCGTAAGTTA | 0.747 | 0.484 | 0.254 | 1.68 | 1.04 | 0.795 | 0.578 | 0.358
17 | CTACCTAGGTGAACAAGGTCGTTGATTACTATTC | 1.73 | 1.31 | 0.8 | 1.27 | 1.34 | 2.67 | 1.54 | 2.12
